Measured values published in a collection of fitness landscapes (doi:10.1016/j.celrep.2020.107928).
In all, about 81,000 sequences were measured (“one-hybrid fitness for binding parS DNA”: median about -0.17, highest 2% from about 0.51 on). Shown is part of a subset that was picked to be rich in the highest values.

B1: Caulobacter ParB omega fusion; a variant is named by its letters at X, in order, B8GW30 (parent)
chain: MESVVVGEPGMSEGRRGLGRGLSALLGEVDAAPAQAPGEQLGGSREAPIEILQRNPDQPRRTFREEDLEDLSNSIREKGVLQPILVRPSPDTAGEYQIVAGERAWRAAQRAGLKTVPIMVRELDDLAVLEIGIIENVQRADLNVLEEALSYKVLMEKFERTQENIAQTIGKSXSHVANXMRLLXLPDEVQSYLVSGELTAXHARAIAAAADPVALAKQIIEGGLSVRETEALARKAPNLSAGKSKGGRPPRVKDTDTQALESDLSSVLGLDVSIDHRGSTGTLTITYATLEQLDDLCNRLTRGI

Variants of: B1
Assay: one-hybrid fitness for binding parS DNA (scaled: cognate 1, non-cognate 0); higher = stronger binding
Conditions: with parS DNA site
Procedure, shortened: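 Bacterial one-hybrid selection in E. coli USO rpoZ- hisB- pyrF- with a HIS3 reporter carrying the site 19 bp from the promoter, screening Caulobacter ParB libraries with four specificity codons randomised (NNS). Cells grew 48 hours at 37°C on M9-minus-histidine plus 0.1 mM IPTG and 5 mM 3-AT. Plasmids before and after selection were Illumina-sequenced, three replicate libraries pooled, and variants under 10 reads dropped. Fitness is the log change in variant-to-wild-type read ratio, rescaled to cognate 1, non-cognate 0.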

Variant	one-hybrid fitness for binding parS DNA
GQFL	≤ 0.2
PQKC	≤ 0.2
NWQS	≤ 0.2
RCAN	0.477
RRAN	0.583
RRAH	≤ 0.2
RRFH	≤ 0.2
RRFP	≤ 0.2
RRFS	0.743
RRAD	≤ 0.2
RRFN	0.314
RRAS	0.652
MEPC	≤ 0.2
GRGV	≤ 0.2
MVCR	≤ 0.2
PWNF	≤ 0.2
ATEL	≤ 0.2
REGS	≤ 0.2
FMKF	≤ 0.2
IDST	≤ 0.2
HFES	≤ 0.2
QITI	≤ 0.2
LTWC	≤ 0.2
ADCT	≤ 0.2
ENNV	≤ 0.2
DYSL	≤ 0.2

Variant	one-hybrid fitness for binding parS DNA
RCCY	0.526
RMCY	0.509
RSCY	0.47
RPCY	≤ 0.2
WWVS	≤ 0.2
TIHD	≤ 0.2
VITG	≤ 0.2
YPSN	≤ 0.2
RLPP	≤ 0.2
RLIY	0.437
RLPG	0.755
RLIK	≤ 0.2
RLIG	0.934
RLPH	≤ 0.2
NLNR	≤ 0.2
YYRR	≤ 0.2
VLMH	≤ 0.2
LVRM	≤ 0.2
KHKS	≤ 0.2
DGAP	≤ 0.2
RWTQ	≤ 0.2
RWTR	≤ 0.2
RWTC	0.79
RWTS	0.956
RWTF	≤ 0.2
RWTD	≤ 0.2

Variant	one-hybrid fitness for binding parS DNA
RWTY	0.37
RWTG	0.824
RWTP	≤ 0.2
RWTH	≤ 0.2
RWTN	0.338
RWTT	0.705
SCKV	≤ 0.2
RMTE	≤ 0.2
EKPG	≤ 0.2
PAYN	≤ 0.2
HTMF	≤ 0.2
AKDP	≤ 0.2
FKSC	≤ 0.2
TTMG	≤ 0.2
PSRP	≤ 0.2
QMFV	≤ 0.2
YLKH	0.358
HKTR	≤ 0.2
KKHM	≤ 0.2
RLHA	0.592
DLHA	≤ 0.2
RPHA	≤ 0.2
RNHA	0.438
RCHA	0.626
RGHA	0.238
NAHA	≤ 0.2

Variant	one-hybrid fitness for binding parS DNA
RAHA	0.613
RSHA	0.592
RWHA	0.378
RDHA	≤ 0.2
LRPS	≤ 0.2
RCFW	0.256
MCTC	≤ 0.2
CVPM	≤ 0.2
SGES	≤ 0.2
ADNQ	≤ 0.2
SFPL	≤ 0.2
TQVG	≤ 0.2
TFSM	≤ 0.2
PVIS	≤ 0.2
DMHA	≤ 0.2
RHHA	0.526
RMHA	0.603
RTHA	0.61
DTHA	≤ 0.2
AFHA	≤ 0.2
RFHA	0.53
PFHA	≤ 0.2
NTHA	≤ 0.2
